± gives the standard deviation. Whole data set: some 6,200 sequences, median “pre-steady-state target cleavage rate” near 0.29, cut for the highest 2% near 2. This is one part of a sample in which the highest values are shown more often than they occur.
system: MIWI (PIWIL1) piRISC loaded with piRNA #1 (30 nt); assay: pre-steady-state target cleavage rate (min^-1); MIWI and MILI are mouse PIWI proteins and EfPiwi is from a freshwater sponge; tags in brackets are library labels; higher = faster piRNA-guided slicing of the target; conditions: guide: piRNA #1 5'p-UGAGGUAGUAGGUUGUAUAGUAUCCAGAGG; auxiliary factor: 500 nM mouse GTSF1
Outline: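 In Cleave-'n-Seq, a transcribed, DNA-blocked target RNA library (0.1 nM) was combined with 1 nM active affinity-purified piRISC bearing one synthetic guide, with or without 500 nM GTSF1 partner protein. Reactions ran in HEPES–potassium acetate buffer at 33 °C for 0–8 or 0–960 min. Uncleaved targets were sequenced and normalised to depth and to weakly complementary targets, three trials were pooled, and k3 was capped at 0.0001 min^-1. The pre-steady-state cleavage rate was obtained by fitting a burst-and-steady-state model.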

| Sequence | pre-steady-state target cleavage rate |
| --- | --- |
| CCUCUGGAUACUAUACAACCUACUUACCUCA | 2.2 ± 0.14 |
| CCUCUGCGAUACUAUACAACCUACUACCUCA | 2.19 ± 0.12 |
| CAUCUGGAUACUAUACAACCUACUACCUCA | 1.37 ± 0.066 |
| GCUCUGAUACUAUACAACCUACUACCUCA | 1.9 ± 0.12 |
| CCUCUGGAUACUAUACAACCUACUACCUCCA | 2.27 ± 0.14 |
| GCUCUGGAUACUAUACAACCUACUACCUACA | 1.87 ± 0.13 |
| GGAGACCAUAUAUACAACCUACUACCUCA | 0.184 ± 0.018 |
| GGAGACCUAUGAUAUGUACCUACUAACUCA | < 0.0001 |
| GCUCUCGAUACUAUACAACCUUCUACCUCA | 0.639 ± 0.034 |
| GGAGACCUUUCUAUACAACCUAGUACCUCA | 0.238 ± 0.034 |
| GGUCUGGAUACUAUACAACCUACUACUUCA | 1.32 ± 0.095 |
| GGACUGGAUAACUAUACAACCUACUACCUCA | 1.11 ± 0.087 |
| GCUCUGCAUACUAUACAACCUACUACGUCA | 1.24 ± 0.086 |
| GCUCUGGAUACUAUACAACCUACUACUCUCA | 2.07 ± 0.12 |
| CCUCUCGAUACAAUACAACCUACUACCUCA | 2.17 ± 0.14 |
| CCUCUGGAUACUAUACAACCUCACUACCUCA | 0.0086 ± 0.0033 |
| GGUCUCGAUACAAUACAACCUACUACCUCA | 1.77 ± 0.12 |
| GGUCUGGAUACUAUUCAACCUACAACCUCA | 0.28 ± 0.033 |
| GGAGAGCAUACUAUACAACGUACUACCUCA | 0.557 ± 0.036 |
| GGUCUGGAUACGAUACAACCUACUACCUCA | 1.79 ± 0.11 |
| GGAGUGGAUACUAUACUACCUACUACCUGA | 0.329 ± 0.052 |
| GGAGACGAUACUAUACAACCUAGAUCCUCA | 0.113 ± 0.015 |
| CCUCUGCAUACUAUACAACCUACUACCACA | 2.37 ± 0.19 |
| CCUCUGGAUACUAUACAACCCUACUACCUCA | 0.00658 ± 0.0036 |

| Sequence | pre-steady-state target cleavage rate |
| --- | --- |
| CCUCUGCAUACUAUACAACCUACUACCUCA | 2.01 ± 0.12 |
| GGAGACCUUACUAUUCAACCUACUACGUCA | 0.678 ± 0.064 |
| GGAGUCCAUACUAUACAACCUACUACCUCA | 1.63 ± 0.091 |
| CCUCUGAGAUACUAUACAACCUACUACCUCA | 0.572 ± 0.056 |
| CUCUCUGGAUACUAUACAACCUACUACCUCA | 2.1 ± 0.13 |
| GGAGUCGGAUACUAUACAACCUACUACCUCA | 1.45 ± 0.091 |
| GCUCUGGAUACUAUACCAACCUACUACCUCA | 0.392 ± 0.075 |
| CCUCCGGAUACUAUACAACCUACUACCUCA | 2.08 ± 0.14 |
| GGAGACCUUAGUAUACAACCUACAACCUCA | 0.0975 ± 0.018 |
| GCUACUGGAUACUAUACAACCUACUACCUCA | 2.14 ± 0.13 |
| GCUCUGGUUACUAUACAACCUACUACCUCA | 2.1 ± 0.12 |
| GGAGUGGAUACUAAUACAACCUACUACCUCA | 1.4 ± 0.1 |
| GGAGAGGAUACUAUGCAACCUACUACCUCA | 1.62 ± 0.095 |
| GGAGACCUUACAAUACAAGCUACUACCUCA | 0.258 ± 0.035 |
| GGAGUGGAUACUAUACCAACCUACUACCUCA | 0.0192 ± 0.0054 |
| GCUCUGGAUACUAUACAACCUACUACCUCCA | 2.15 ± 0.14 |
| GCACUGGAAACUAUACAACCUACUACCUCA | 1.82 ± 0.089 |
| GGUCUGCAUACUAUUCAACCUACUACCUCA | 1.65 ± 0.12 |
| GGAGACCUAACUAUACAACCUUCUACCACA | 0.194 ± 0.026 |
| CCUCUGGUUACUAUACAACCUACUACCUCA | 2.29 ± 0.13 |
| GGAGACCAUACUAUACAACCUACCUACCUCA | 1.06 ± 0.066 |
| GGAGACCAUACUAUACAACCUACUUCCUCA | 0.666 ± 0.054 |
| GGUCUUGAUACUAUACAACCUACUACCUCA | 1.87 ± 0.11 |
| GGUCUGGAUACUAUCCAACCUACUACCUCA | 1.96 ± 0.14 |

| Sequence | pre-steady-state target cleavage rate |
| --- | --- |
| GGAGACCUAACUAUACAACGUACUACCACA | 0.165 ± 0.031 |
| GGAGACGAUACUAUACAUGCUACUACCUCA | 0.755 ± 0.037 |
| GGAGAGGAAACUAUACAUCCUACUACCUCA | 1.19 ± 0.074 |
| GGAGUGGAUAGUAUACAACCUACUAGCUCA | 0.0218 ± 0.0063 |
| GCUGCUGGAUACUAUACAACCUACUACCUCA | 2.01 ± 0.14 |
| GGAGACCAUACUUACAACCUACUACCUCA | 0.269 ± 0.028 |
| GGUCUGCAUACUAUACAACCUACUACCUCA | 1.71 ± 0.1 |
| GGAGUGCAUUCUAUACAACCUACUACCUCA | 1.32 ± 0.11 |
| GCUCUGGCUACUAUACAACCUACUACCUCA | 1.93 ± 0.099 |
| CCUCUGGAUACUAUACAACCUACUCCUCA | 0.105 ± 0.022 |
| GGUCUCGAUACUAUUCAACCUACUACCUCA | 1.86 ± 0.12 |
| CCUCUGGAUACUUACAACCUACUACCUCA | 1.3 ± 0.12 |
| CCUGUGCAUACUAUACAACCUACUACCUCA | 2.3 ± 0.15 |
| GGACUGGAAACUAUACAACCUACUACCUCA | 1.44 ± 0.097 |
| GGAGACCUAUCUAUACAACCUACUACCUGA | 0.516 ± 0.057 |
| GGAGACCUAAGUAUUCAACCUACUACCUCA | 0.00289 ± 0.0023 |
| GGAGAGGAUACUAUACAACCUACCACCUCA | 0.849 ± 0.049 |
| GCUCUCGAUACUUUACAACCUACUACCUCA | 1.69 ± 0.11 |
| GGAGACCUAUGAUAUCAACCUACUACCUACA | < 0.0001 |
| GGAGUGCAUACUAUACAACCUACUACCUGA | 0.513 ± 0.077 |
| GGUCAGGAUUCUAUACAACCUACUACCUCA | 1.77 ± 0.12 |
| GGUCAUGGAUACUAUACAACCUACUACCUCA | 1.85 ± 0.11 |
| GGUCAGGAUACUAUACAUCCUACUACCUCA | 1.54 ± 0.079 |
| GGAGACCUAUCUAUACAACCUACUACACUCA | 0.634 ± 0.061 |

Reference: the supplement of paper PMC10338343
